# Most compounds without a hit are left out; they make up all but 6% or so of the library.
# DRD3 antagonist: qHTS of D3 Dopamine Receptor Antagonist: qHTS. D(3) dopamine receptor (Homo sapiens), P35462. D3R cells, DiscoveRx beta-arrestin luminescence, antagonist mode; stronger effect = lower value. AID 652054, 2013. 360,000 compounds, 2.5% hits. max response, negative = inhibition, %; in the data active means max response below about -50%; inconclusive means no clear call, values can overlap the other calls; further: on the % scale 0 is the no-effect control and ±100 the full control effect
#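 Cells expressing the human receptor were seeded at 1500 cells/well, incubated overnight at 37 degrees C in 5% CO2, then exposed to library compounds with dopamine controls for 90 minutes at 37 degrees C before luminescent detection.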
# D1 PAM: Potentiators of Human D1 Dopamine Receptor: qHTS; D(1A) dopamine receptor (Homo sapiens), P21728; HEK293 TREx D1 cells, calcium flux, dopamine EC20 potentiation; potentiation, % at 10 µM; 360,000 compounds, 0.036% hits; AID 504651, 2011; in the data active means potentiation above about 30%; further: 0% is about no effect
# Target sequence (P21728 whole entry, looked up): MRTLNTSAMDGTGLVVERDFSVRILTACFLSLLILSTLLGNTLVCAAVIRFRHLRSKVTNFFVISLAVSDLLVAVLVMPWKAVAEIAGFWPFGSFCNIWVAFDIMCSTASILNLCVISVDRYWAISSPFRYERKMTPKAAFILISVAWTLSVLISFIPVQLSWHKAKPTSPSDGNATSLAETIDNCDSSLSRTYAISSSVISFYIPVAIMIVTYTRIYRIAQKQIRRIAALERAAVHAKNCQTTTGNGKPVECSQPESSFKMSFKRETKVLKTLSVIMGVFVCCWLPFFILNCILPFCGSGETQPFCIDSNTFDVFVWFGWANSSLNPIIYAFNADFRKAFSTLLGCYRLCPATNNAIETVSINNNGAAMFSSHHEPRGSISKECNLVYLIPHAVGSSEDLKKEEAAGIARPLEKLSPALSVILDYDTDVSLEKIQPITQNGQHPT
# D1 antagonist: Antagonist of Human D 1 Dopamine Receptor: qHTS; D(1A) dopamine receptor (Homo sapiens), P21728; HEK293 TREx D1 cells, calcium flux, dopamine EC80; stronger effect = lower value; activity change, negative = inhibition, % at 10 µM; 360,000 compounds, 3.2% hits; AID 504652, 2011; in the data active means activity change below about -30%; further: on the % scale 0 is the no-effect control and ±100 the full control effect
#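 After overnight tetracycline induction at 30 C, force-coupled D1 HEK293 cells took up a no-wash calcium dye at room temperature. Compounds were added and monitored 180 s, and the response to EC80 dopamine was then recorded.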
# DRD3 agonist: qHTS of D3 Dopamine Receptor Agonist: qHTS | D(3) dopamine receptor (Homo sapiens), P35462 | D3R DiscoveRx beta-arrestin cells, luminescence, 90 min | max activation, % | 410,000 compounds, 0.58% hits; in the data active means max activation above about 30%; further: 0% is about no effect
#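 Cells at 1500/well, incubated overnight, then treated with pinned compounds (dopamine as control) for 90 min at 37 degrees C. DiscoveRx reagent added for 30 - 60 minutes at room temperature; luminescence read.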
# D1 agonist: Allosteric Agonists of the Human D1 Dopamine Receptor: qHTS; D(1A) dopamine receptor (Homo sapiens), P21728; HEK293 T-REx D1 cells, calcium flux, agonist mode; activation, % at 2 µM; 360,000 compounds, 1% hits; AID 504660, 2011; in the data active means activation above about 30%; further: 0% is about no effect
#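 Tetracycline-induced HEK293 TREx D1 cells, force-coupled to calcium signalling, were dye-loaded with a no-wash calcium kit. Compound was pin-added after a 10 s baseline. Fluorescence was read kinetically at 1 cycle/s for 180 s, with calcium rises flagged as agonism.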
# Active calls of the source: *; u = inconclusive; x = no result shown; ! = repeats disagree.
SMILES,DRD3 antagonist,D1 PAM,D1 antagonist,DRD3 agonist,D1 agonist
CCC1=NN(C(=O)C(=O)Nc2ccc(OC)cc2)C(O)(C(F)(F)F)C1 (centres undefined),-159.5*,-5.3,-6.7,-36.3,7.1
CCOC(=O)CC(N)c1ccc(OC)cc1 (centres undefined),30.2,-10.2,-68.8*,-0.8,-2.2
CC(C)(C)OC(=O)N1CCC(c2c(C(=O)N3CCN(c4ccccn4)CC3)cnn2-c2ccccc2Cl)CC1,x,-4.8,-2.1,-14.7,0.2
Cc1cccc(NC(=O)c2ccc3c(c2)OCCO3)c1,-4.5,x,6.2,-1.1,8.0
O=C(COC(=O)C1CCC(N2C(=O)C3C4CCC(C4)C3C2=O)CC1)c1ccc(F)cc1 (centres undefined),0.5,-8.6,-34.6*,1.1,11.9
C#CCOCCOCCOCCNc1nc(N2CCN(C(=O)CCCCCCCCCCNC(=O)Cn3cc(CCCCCN)nn3)CC2)nc(N2CCN(C(=O)CCCCCCCCCCNC(=O)Cn3cc(CCCCCN)nn3)CC2)n1,15.0,52.6*,36.7,10.3,38.0*
Cc1ccc(C(OCC(O)CNCc2ccc(F)cc2)c2ccccc2)cc1 (centres undefined),17.6,31.4*,4.2,-9.6,66.5*
O=C(Nc1ccc(Cl)c(Cl)c1)c1ccc(Cn2cc(Cl)cn2)cc1,16.0,-6.5,-7.4,-0.2,33.5*
COC1=C(N)C(=O)c2nc(-c3nc(C(=O)O)c(C)c(-c4ccc(OC)c(OC)c4O)c3N)ccc2C1=O,-118.5*,2.5,-8.0,-102.2,0.1
Oc1ccccc1C(=S)N1CCN(c2cccc(Cl)c2)CC1,-7.9,-4.0,-39.2*,-5.8,2.1
CCC(=O)N1CCN(c2ccccc2NC(=S)NC(=O)c2ccco2)CC1,u,3.9,-5.3,12.3,2.0
CCC(c1nnnn1-c1ccc2c(c1)OCCO2)N1CCN(C/C=C/c2ccccc2)CC1 (centres undefined),-15.5,x,x,66.1*,x
COc1ccccc1N1CCN(C(=S)Nc2ccc(S(=O)(=O)N3CCOCC3)cc2)CC1,0.1,-3.6,-15.2,1.8,4.1
CCNC(=S)N/N=C(\C)c1ccc2ccccc2c1OC(F)F,-5.0,-3.2,-9.4,30.2*,4.7
O=C(/C=C/c1ccc(Br)cc1)NC(=S)NNC(=O)c1ccco1,-83.6*,1.5,-18.5,-9.8,-1.8
COc1cc(OC)cc(C(=O)NC2CCN(CCCOc3ccccc3)CC2)c1,-15.2,-20.0,-36.8*,-11.4,7.1
COC(=O)c1[nH]c2ccc(Cl)cc2c1NC(=O)CCN1CCOCC1,0.0,-6.0,-37.8*,5.5,0.9
Cc1cc(NC(=O)COc2ccccc2C)ccc1NC(=O)c1ccco1,-10.7,-4.6,-11.8,-9.9,1.2
Cc1nn(-c2c(Cl)cc(Cl)cc2Cl)c(=O)c2ccccc12,u,-1.5,2.6,-22.4,74.0*
CC1CCN(CCOCCOc2ccc(Cl)cc2Br)CC1,-88.0*,-12.9,-4.0,-27.7,6.4
O=C(CS(=O)c1ccc(C(F)(F)F)cc1[N+](=O)[O-])Oc1ccccc1 (centres undefined),u,1.8,-24.8,-15.8,1.7
CC1CCN(CCCOc2ccc(Cl)cc2Br)CC1,-89.3*,-9.7,-12.4,-23.1,14.0
N#CC(=C1C=C(Br)C(=NO)C=C1Cl)c1ccc(Cl)cc1,-24.3,x,x,-6.5,x
CCS(=O)(=O)N1CCN(CC2CC3C=CC2C3)CC1 (centres undefined),-71.9*,-2.5,2.2,-7.4,2.1
CN(C(=O)c1cccc(NC(=O)Cc2cccc(NC(=O)C3CCCN(C(=O)C4CCCC4)C3)c2)c1)C1CC1 (centres undefined),0.0,x,x,-6.9,x
SMILES,DRD3 antagonist,D1 PAM,D1 antagonist,DRD3 agonist,D1 agonist
O=C1C(SCCO)=C(SCCO)C(=O)c2ccccc21,-136.4*,-5.7,-32.2*,-66.9,2.3
CCOC(=O)c1c(C)oc2c(Cl)cc(NS(=O)(=O)c3ccc(Cl)c(C)c3)cc12,x,-2.7,-30.6*,-5.7,13.1
CCNC(=O)CSc1nnc(C2CC2)n1-c1ccccc1,-24.8,3.1,-11.0,0.6,0.6
CCOc1c2ccc(C(=O)N[C@H](C)C3CCCCC3)cc2nn1CC,-82.2*,-5.5,-10.7,-9.1,0.3
CN1CCN(Cc2c(O)ccc3occ(C(=O)c4ccccc4)c23)CC1,-0.3,-10.7,-77.0*,0.9,14.9
C[C@@H]1CN([C@@H](C)CO)S(=O)(=O)c2ccc(-c3ccc(C#N)cc3)cc2O[C@@H]1CN(C)Cc1ccccn1,2.1,x,x,1.0,x
O=C1CCCN1CCCNCC(O)c1ccccc1 (centres undefined),-9.1,-5.2,-9.2,-5.0,3.6
O=C(OCCN1CCCCC1)c1ccccc1Cl,-67.8*,-1.6,5.8,0.8,2.7
CCN1CCN(Cc2ccc(NC(=O)c3cc(NC(=O)c4cc5cccc(OC)c5o4)cc(OC)c3)cc2C(F)(F)F)CC1,-58.1*,-5.3,-2.5,-9.9,2.9
Cc1c(Cl)cccc1NC(=O)N1CCN(Cc2cc(=O)n3nc(-c4ccccc4F)sc3n2)CC1,x,-1.1,9.1,3.8,-0.7
CN1CCN(C(=O)OCCOCCOC(=O)N2CCN(C)CC2)CC1,21.4,x,x,-1.3,x
CC1CCCC(NC(=S)NC(=O)c2ccccc2Br)C1C (centres undefined),-29.5,-11.5,-1.2,-11.3,4.0
CCCCN1CC(=O)N2[C@H]3c4ccc(OC)cc4OC[C@@H]3[C@H](C(=O)OCC)[C@]2(C)C1=O,15.8,-2.4,x,11.3,8.1
CCc1ccc(OCC(=O)NNC(=O)c2cc(S(=O)(=O)N(C)C)ccc2N2CCCC2)cc1,0.7,-0.9,-10.6,-3.0,1.0
CC(C)N(Cc1ccccc1)C(=O)CC(=O)N(Cc1ccccc1)C(C)C,-13.8,-3.9,4.2,-2.2,1.4
NC(=O)NC(Cc1ccccc1)c1ccccc1 (centres undefined),-18.5,-10.3,1.8,0.2,2.4
C/C=C/c1ccc(OCCCCN2CC(C)CC(C)C2)c(OC)c1 (centres undefined),-74.0*,-7.3,8.9,-38.9,3.6

# Screens as filed in PubChem.
